Measurements reported in PubChem BioAssay AID588855 (National Center for Advancing Translational Sciences (NCATS), 2011).
About 5,000 (1.2%) of roughly 410,000 compounds were called active. About 13% were inconclusive and are not listed. Calls follow the shape of the dose curve; as a rule, active = well fitted inhibition curve with a large enough effect; inconclusive = small, poorly fitted or top-dose-only effect; inactive = no such curve, though single readings can be large or run the other way. The entries come from a sample that favours actives as a whole. Where a call stands in place of a potency, no number is given.

assay: qHTS for Inhibitors of TGF-b; settings: HepG2 CAGA-GFP TGF-b/SMAD3 reporter, GFP fluorescence, 18 h, TGF-beta stimulated, 500 pg/mL final; series mostly up to 46.1 µM; also: nearly all actives have a fitted effect of over 65% in size
Procedure, shortened: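 Read-out: total well GFP (ex488/em500-530) summed from mean per-cell fluorescence. Cells: HEPG2 CAGA-GFP, 1% FBS DMEM, 18 h at 37 degrees C with 500 pg/mL final TGF-beta. Unstimulated wells served as the full-inhibition control; stimulated DMSO wells = 0%.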
Potency is read from the fitted curve at half-maximal effect.

| Compound | Potency |
| --- | --- |
| COc1ccc(CCNC(=O)C(=O)NCC(c2ccco2)S(=O)(=O)c2cccs2)cc1OC (stereo unspecified) | inactive |
| CCC(=O)N1c2ccccc2CC1C(=O)N1CCN(c2ccccc2)CC1 (stereo unspecified) | inactive |
| Cc1oc2cc(Br)c(O)c(Br)c2c1C(=O)c1ccccc1 | inactive |
| CC(C)CC(=O)Nc1nnc(S(=O)(=O)N(C)c2ccc(Cl)cc2)s1 | inactive |
| COc1ccc(OC)c(CNC(=O)c2c3c(nc4ccccc24)C(=O)N(C2CCCCC2)C3)c1 | inactive |
| N#Cc1ccc[n+](CC(=O)c2ccc(O)c(O)c2)c1 | inactive |
| COc1ccc(C(=O)COC(=O)c2ccc([N+](=O)[O-])s2)cc1OC | inactive |
| C[N+]1(CC(=O)c2cccs2)CCOCC1 | inactive |
| CCn1c2ccccc2c2cc(CC(N)=O)ccc21 | inactive |
| O=C(COc1ccccc1C(=O)Nc1ccccc1)Nc1cccc(F)c1 | inactive |
| COc1ccc(N2CCN(CCNC(=O)c3nnc(Cc4c(F)cccc4Cl)o3)CC2)cc1 | inactive |
| Cc1nnc(N2CCCC(C(=O)NCCN(C)C)C2)c2nn(-c3ccccc3)c(C)c12 (stereo unspecified) | inactive |
| Cc1ccc(-n2ncc3c(NCCCn4ccnc4)ncnc32)cc1Cl | inactive |
| CC1CCc2c(nc3ncnn3c2Nc2ccc(OC(F)(F)F)cc2)C1 (stereo unspecified) | 15.8 µM (active) |
| COc1ccc(S(=O)(=O)c2c(Nc3ccc(C)cc3)sc(C(=O)c3ccc(C)cc3)c2N)cc1 | inactive |
| COc1ccc(CCNC(=O)c2cn(C)c3ccc(S(=O)(=O)N(C)C4CCCCC4)cc3c2=O)cc1OC | inactive |
| CC(C)CNc1ncnc2c1nnn2C | inactive |
| Cc1nnc(N2CCC(C(=O)Nc3ccc(F)cc3)CC2)c2nn(-c3ccc(Cl)cc3)c(C)c12 | 10 µM (active) |
| COC(=O)N/N=C/c1cn(CCCOc2ccc(C)cc2)c2ccccc12 | 14.1 µM (active) |
| COc1ccc(NS(=O)(=O)c2ccc(N3CCOCC3)c(NC(=O)/C=C/C(=O)O)c2)cc1 | inactive |
| COc1ccc(CCNC(=O)Cn2c(=O)n(-c3ccccc3)c(=O)c3c(C)c(C)sc32)cc1OC | inactive |
| Cc1nn(-c2ccc(F)cc2)c(-n2cccc2)c1C(=O)N1CCN(c2ccccc2)CC1 | inactive |
| Cc1ccccc1S(=O)(=O)N1[C@@H](c2cccc(Cl)c2)C(C(=O)OC(C)(C)C)=CC[C@H]1c1ccc(Cl)cc1 | inactive |
| CNc1ccc(-c2nc(-c3ccco3)no2)cc1[N+](=O)[O-] | inactive |

| Compound | Potency |
| --- | --- |
| COc1cccc2c1C(=O)c1c(O)c3c(c(O)c1C2=O)CC(O)(C(C)=NNC(=O)c1ccc(Cl)c(Cl)c1)CC3OC1CC(N)C(O)C(C)O1 (stereo unspecified) | 1.12 µM (active) |
| Cc1ccc(CCNC(=O)c2nnc(Cc3cccc(F)c3)o2)cc1 | inactive |
| COc1cc(/C=C/C(=O)N2CCc3ccccc3C2)cc(OC)c1OC | inactive |
| CCOC(=O)C1=CC[C@@H](c2ccccc2)N(S(=O)(=O)c2ccc(C)cc2)[C@H]1c1cccc(OC)c1 | inactive |
| CC1CC(C)CN(C/C=C/c2ccccc2[N+](=O)[O-])C1 (stereo unspecified) | inactive |
| CCCn1c(C(C)Nc2nc(-c3ccc(C)cc3)cs2)nc2cc(Cl)c(N3CCCCC3)cc21 (stereo unspecified) | inactive |
| O=C(COC(=O)c1ccc([N+](=O)[O-])o1)NC12CC3CC(CC(C3)C1)C2 | inactive |
| CN1C(=O)c2ccc(C(=O)Nc3ccc(Br)cn3)cc2C1=O | inactive |
| Cc1ccccc1CSc1nc2c([nH]c3ccccc32)c(=O)n1C | inactive |
| O=C(C1CC1)N1CCc2cc(Br)cc(S(=O)(=O)N3CCN(c4ccccc4F)CC3)c21 | inactive |
| Cc1ccc2c(=O)cc(C(=O)Nc3sc4c(c3C(=O)NCc3cccnc3)CCCC4)oc2c1 | inactive |
| Cc1nn(-c2ccccc2)c(C)c1/C=N/NC(=O)CSc1nc2ccccc2c(=O)n1-c1ccccc1 | 3.98 µM (active) |
| COc1ccc(NS(=O)(=O)c2ccc(N3CCOCC3)c(NC(=O)c3ccccc3Br)c2)cc1 | inactive |
| CCCCCCCNc1ccc(/C=C/c2ccnc3ccccc23)cc1 | inactive |
| Cc1ccc(CSc2nc3cccnc3n2Cc2ccc(C(=O)NC3CC3)cc2)cc1 | inactive |
| COC(=O)c1c(C)oc2ccc(N(C(=O)Oc3ccccc3)S(=O)(=O)c3ccccc3)cc12 | inactive |
| O=S(=O)(c1ccc(Br)cc1)c1nnn2c1nc(NC1CCCCCC1)c1sccc12 | inactive |
| COc1cc(Nc2nc3ccc(Cl)cc3n3cnnc23)cc(OC)c1OC | inactive |
| CCOC(=O)c1c(C)oc2ccc(N(C(=O)c3ccncc3)S(=O)(=O)c3ccc(CC)cc3)cc12 | 12.6 µM (active) |
| Cc1c(C(=O)N(C)C)sc2c1c(=O)n(-c1ccc(F)cc1)c(=O)n2CC(=O)N(C)c1ccccc1 | inactive |
| Cc1cc(Br)cn2c(Cc3ccccc3C(F)(F)F)c(C3CCCCC3)nc12 | inactive |
| CCn1c(=O)c2cc(C(=O)Nc3cccc(C(C)=O)c3)sc2c2ccccc21 | inactive |
| O=S(=O)(NCc1ccccc1Br)c1ccccc1Br | inactive |
| COc1cccc(-c2cc3nc4c(c(N5CCC6(CC5)OCCO6)n3n2)CCCC4)c1 | 12.6 µM (active) |

| Compound | Potency |
| --- | --- |
| CCOC(=O)C1CCCN(CC(=O)Nc2cc(C)c3c(=O)oc4ccccc4c3n2)C1 (stereo unspecified) | inactive |
| COc1ccc(-c2onc(C)c2C)cc1S(=O)(=O)NCCc1ccccc1 | inactive |
| Cc1ccc(S(=O)(=O)c2nnn3c2nc(N2CCN(c4ccccc4F)CC2)c2cc(Cl)ccc23)cc1C | inactive |
| Cc1c(CCO)sc[n+]1CC(=O)c1ccc2ccccc2c1 | inactive |
| Cc1ccc(-c2cc(-c3coc4ccccc4c3=O)c3c(n2)-c2cc(Cl)ccc2OC3)cc1 | inactive |
| CCS(=O)(=O)Nc1cccc(-c2cc(-c3ccccc3)c3cc(C)ccc3n2)c1 | inactive |
| CS(=O)c1ccc(/C=C2\C=Cc3ccccc32)cc1 (stereo unspecified) | inactive |
| Cc1cc(C(=O)Nc2cccc(C(F)(F)F)c2)c2c(C)nn(-c3cccc(F)c3)c2n1 | 7.08 µM (active) |
| COc1ccc(CN2CCCC(N3CCc4ccccc4C3)C2)c(O)c1 (stereo unspecified) | inactive |
| CCN(CC)CCNC(=O)c1cc2c(=O)oc3ccc(C)cc3c2s1 | inactive |
| O=C(Nc1nnc(S(=O)(=O)N2CCOCC2)s1)c1cccc(Br)c1 | inactive |
| Cc1cccc(NS(=O)(=O)c2ccc(-c3cnc(C4CC4)o3)cc2)c1 | 11.2 µM (active) |
| CC(C)(C)OC(=O)N(Cc1ccco1)S(=O)(=O)c1ccccc1Br | inactive |
| COc1cc(Br)cc2cc(S(=O)(=O)c3ccccc3)c(=O)oc12 | inactive |
| Oc1c(CN2CCN(c3ccc(F)cc3)CC2)cc(Cl)c2cccnc12 | 7.08 µM (active) |
| Oc1ccc(Br)cc1/C=N/Nc1ccccn1 | 0.562 µM (active) |
| ClC/C=C/C[n+]1ccccc1Cl | inactive |
| CSc1ccc(C2c3c(oc4ccccc4c3=O)C(=O)N2CCCN2CCOCC2)cc1 (stereo unspecified) | inactive |
| Cc1cccc(N2CCN(C3=C(c4ccccc4)C(=O)c4ccccc43)CC2)c1C | inactive |
| Cc1nn(CC(=O)NCCc2ccccc2)c(=O)c2c1sc1ccccc12 | inactive |
| CNC(=O)COc1ccc(S(=O)(=O)Nc2ccccc2)cc1 | inactive |
| CC1CC(C)CN(c2oc(-c3ccc(OCc4ccc(Cl)cc4)cc3)nc2C#N)C1 (stereo unspecified) | inactive |
| Cc1[nH]c2ccccc2c1C(=O)C(=O)N(C)c1ccccc1 | inactive |
| CC(C)CC[n+]1ccn(C2=C([O-])c3ccccc3C(=O)/C2=N\S(=O)(=O)c2ccccc2)c1 | 3.16 µM (active) |

| Compound | Potency |
| --- | --- |
| CCOC(=O)c1cc2c(=O)n3ccccc3nc2n(CCCOC)c1=NC(=O)C(C)(C)Oc1ccc(Cl)cc1 | inactive |
| COc1ccc(/C=C/c2ccccn2)cc1OC | inactive |
| CC(C)(C)c1ccc(C(=O)NCC(c2ccc(Cl)cc2)N2CCOCC2)cc1 (stereo unspecified) | inactive |
| Cc1nc2cc(C(F)(F)F)ccc2n1CCNc1nc(-c2cc(Cl)c(N)c(Cl)c2)cs1 | 11.2 µM (active) |
| O=CNc1cc(-c2ccc(C(=O)N3CCOCC3)cc2)cn2c(-c3ccc(F)cc3)cnc12 | inactive |
| CCOC(=O)c1c(SCC(=O)Nc2cccc(C)c2C)nc(=O)[nH]c1C | inactive |
| Cc1ccc(-c2cn3c(n2)sc2cc(C(=O)NCCCc4ccccc4)ccc23)cc1 | inactive |
| CCCNC(=O)c1ccc(Cn2c(SCC(N)=O)nc3ccccc3c2=O)cc1 | inactive |
| COc1cc2[nH]c(C)c(CCN3CCN(c4ccccc4)CC3)c2cc1OC | inactive |
| S=C(NCc1ccc(Cl)cc1)NC12CC3CC(CC(C3)C1)C2 | 11.2 µM (active) |
| Cc1cccc(CN2Cc3cccc4c3[C@H](C=CC4)CC2=S)c1 | inactive |
| CCOC(=O)c1c(S(=O)(=O)Nc2cccc(Cl)c2)c(C)n(C)c1C | inactive |
| Cc1ccc(C)c(CN2C(=O)c3ccccc3S(=O)c3ccc(C(=O)N4CCOCC4)cc32)c1 (stereo unspecified) | inactive |
| N#Cc1ccc[n+](CC(=O)c2ccc(F)cc2)c1 | inactive |
| NC(=O)C1CCN(C(=O)c2cccc(NC(=O)c3nsc4ccccc34)c2)CC1 | inactive |
| COc1ccc(S(=O)(=O)n2nc(C)c(S(=O)(=O)N3CCCCCC3)c2C)cc1 | inactive |
| CC(C)c1ccc(NC(=O)CN(C)S(=O)(=O)c2ccc3c(c2)c(=O)n(C)c(=O)n3C)cc1 | inactive |
| CN1C(=O)c2[nH]nc(-c3ccc(F)cc3)c2C1c1ccccn1 (stereo unspecified) | inactive |
| CCn1cc(C(=O)NCCc2ccccc2)c(=O)c2cc(S(=O)(=O)N3CCCCCC3)ccc21 | inactive |
| O=C(Nc1nnc(SCc2c(Cl)cccc2Cl)s1)c1cccc([N+](=O)[O-])c1 | inactive |
| Cc1ccc(Cl)cc1NC(=O)NC1COc2ccccc2C1 (stereo unspecified) | inactive |
| Cc1ccc(CC2(C)C(=O)Nc3ccc(OC(F)(F)F)cc32)cc1 (stereo unspecified) | 15.8 µM (active) |
| S=C(Nc1ccc(Br)cc1)NC1CCN(Cc2ccccc2)CC1 | 10 µM (active) |
| O=C(Nc1ccc(Cl)cn1)c1ccccc1-c1ccccc1 | inactive |
